Compound activity as filed in PubChem BioAssay.
Compounds with a hit are over-represented: about 11% of the library has one in this group of screens.
G9a block = blocks human histone lysine methyltransferase G9a | AID 504332 | G9a H3K9 monomethylation, AlphaScreen, 2 h | Potency, µM (highest dose often 102 µM), for the others: at the top dose activity, negative = inhibition, usual class: inhibitors | 8.8% of 350,000 active | Q96KQ7; also: % is scaled to controls: 0 for no effect and ±100 for the full control effect; nearly all actives have a fitted effect of over 75% in size
Target sequence (Q96KQ7 913-1193 limits assumed): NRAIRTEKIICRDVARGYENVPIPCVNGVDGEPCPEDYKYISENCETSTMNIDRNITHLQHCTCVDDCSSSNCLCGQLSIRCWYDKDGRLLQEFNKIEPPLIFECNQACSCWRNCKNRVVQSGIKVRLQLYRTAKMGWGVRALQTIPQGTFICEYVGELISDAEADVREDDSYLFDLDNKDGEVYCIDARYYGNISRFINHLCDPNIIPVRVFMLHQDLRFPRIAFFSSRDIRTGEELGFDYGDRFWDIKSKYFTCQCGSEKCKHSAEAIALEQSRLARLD
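Using a bead-based AlphaScreen, monomethylated H3K9 product from 2 h room-temperature reactions (G9a 20 nM, peptide 500 nM, SAM 20 uM) was detected with 0.5 ug/mL rabbit anti-H3K9me1 antibody.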
HP1b binding inh = inhibitors of HP1-beta chromodomain binding to methylated histone tails. P83916. AlphaScreen HP1-beta / biotin-H3K9me3 peptide binding. Potency, µM (doses to about 114 µM), for the others: top-dose activity change, negative = inhibition, usual class: inhibitors. 0.56% of 390,000 active; also: nearly all actives have a fitted effect of over 70% in size
Target sequence (P83916 whole entry, looked up): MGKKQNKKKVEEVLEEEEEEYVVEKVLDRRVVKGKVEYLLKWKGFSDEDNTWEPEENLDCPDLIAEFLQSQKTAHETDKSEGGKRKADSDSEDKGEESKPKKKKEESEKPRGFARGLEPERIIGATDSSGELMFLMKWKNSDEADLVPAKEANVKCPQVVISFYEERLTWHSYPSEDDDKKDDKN
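Compound inhibition of the preformed complex between 50 nM HP1-beta and 50 nM biotinylated H3K9me3 peptide was read by AlphaScreen. Buffer was PBS pH 7.4 with 0.01% Tween-20. Incubations ran 30 min at room temperature, with 10 ug/mL donor/acceptor beads.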
JMJD2A Tudor inh = inhibitors of human JMJD2A Tudor domain. Potency, µM (top dose mostly 114 µM), without a hit: at the top dose activity change, negative = inhibition, usual class: inhibitors. 4.4% of 390,000 active. AlphaScreen JMJD2A-Tudor / H3K4me3 peptide binding. O75164; also: % is scaled to controls: 0 for no effect and ±100 for the full control effect; nearly all actives have a fitted effect of over 50% in size
L3MBTL1 inh = inhibitors of human L3MBTL1. AlphaScreen L3MBTL1–H3K9me1 peptide binding. 0.66% of 230,000 active. Potency, µM (highest dose often 57.1 µM), without a hit: top-dose activity, negative = inhibition, usual class: inhibitors. Q9Y468; also: % is scaled to controls: 0 for no effect and ±100 for the full control effect; nearly all actives have a fitted effect of over 60% in size
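Displacement of a biotinylated histone H3(1-15) peptide monomethylated at Lys9 (75 nM) from L3MBTL1 (50 nM) was measured by AlphaScreen after a 30 min room-temperature compound incubation; cefsulodin titration served as intraplate control.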
BAZ2B block = blocks human BAZ2B; Q9UIF8; AlphaScreen BAZ2B-H3K14Ac peptide displacement; Potency, µM (doses to about 114 µM), for inactives: at the top dose activity change, negative = inhibition, actives largely listed as inhibitors; 4.4% of 360,000 active; also: % is scaled to controls: 0 for no effect and ±100 for the full control effect; nearly all actives have a fitted effect of over 60% in size
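AlphaScreen luminescence quantifies BAZ2B engagement of H3K14Ac peptide; the protein and biotinylated peptide are both at 50 nM final, buffer PBS pH 7.4 with 0.01% Tween-20, all steps at room temperature.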
An asterisk follows results filed as active; ? = inconclusive; . = not tested or not shown; ! = not active in a repeat; [ ] = another dose, or the depositor's remark. Calls follow the shape of the dose curve; as a rule, active = well fitted inhibition curve with a large enough effect; inconclusive = small, poorly fitted or top-dose-only effect; inactive = no such curve, though single readings can be large or run the other way. Potency is read from the fitted curve at half-maximal effect.

SMILES	G9a block	HP1b binding inh	JMJD2A Tudor inh	L3MBTL1 inh	BAZ2B block
Cc1cc(C)c2nc(NNC(=O)c3ccc(S(=O)(=O)N4CCc5ccccc5C4)cc3)sc2c1	40µM*	-4%	?	?	?
CC(Sc1nnc2n1CCCCC2)C(=O)Nc1ccc(S(N)(=O)=O)cc1 (centres undefined)	45µM*	9%	-11%	-8%	5%
C/C(=N\O)C(C)(C)Nc1ccc(Br)cc1	-44%	36%	-22%	-3%	3%
Cc1cccc(Nc2ccccc2C(=O)OCC(=O)NCc2ccco2)c1C	-12%[0.0925 µM]	-15%	45µM*	-16%	50µM*
CCOC(=O)c1ccc(CN(Cc2ccc(F)cc2)S(=O)(=O)c2ccc(F)c(C(=O)Nc3cc(Cl)ccc3OC)c2)cc1	-6%[59 µM]	5%	-11%	.	3%
COc1ccc(C(=O)Nc2ccccc2N2CCCC2)cc1	-7%[2.33 µM]	20%	-23%	.	?
Cn1c(-c2nonc2N)nc2ccccc21	40µM*	46%	9%	1%	-27%
Cc1cc(NS(=O)(=O)c2ccc(Nc3nc(-c4ccc(O)cc4)cs3)cc2)no1	50µM*	-20%	?	-1%	?
O=c1cc(CSc2ccccc2)[nH]c(=S)[nH]1	?	50%	89µM*	8%	-10%
CC(=O)c1sc(NC(=O)CCS(=O)(=O)c2ccccc2)nc1C	51%	24%	-5%	.	-14%
CC(C)=CCc1c(O)cc2oc3c(CC=C(C)C)c(O)c(O)c(CC=C(C)C)c3c(=O)c2c1O	17%[12.7 µM]	4%	50µM*	.	50µM*
CN(C(=O)CCc1ccccc1F)C1CCCN(Cc2ccccc2F)C1 (centres undefined)	-7%[0.501 µM]	-4%	10µM*	-8%[2.29 µM]	2%
COc1ccc2cc(CCNC(=O)c3ccco3)c(=O)[nH]c2c1	45µM*	38%	-6%	.	0%
CCOC(=O)N1CCN(/[N+]([O-])=N/Oc2ccc([N+](=O)[O-])cc2[N+](=O)[O-])CC1	18µM*	63%	-19%	.	.
COc1ccc(C(=O)N/C(=C\c2ccc([N+](=O)[O-])cc2)C(=O)NC(CCSC)C(=O)O)cc1 (centres undefined)	50µM*	41%	-14%	.	1%
O=C(c1ccc2c(=O)n(CCc3ccccc3)c(=O)[nH]c2c1)N1CCN(c2ccc(Cl)cc2)CC1	-3%[59 µM]	19%	-16%	.	0%
CCCn1c(N2CCN(C(=O)N3CCCCC3)CC2)nc2ccccc21	50µM*	15%	-12%	-5%	?
CC(C)Oc1ccc(CNC(=O)c2ccc3c(c2)nc2n3CCCCC2)cc1	66%[59 µM]	16%[57 µM]	-18%	.	18%
Cc1cc(C)cc(N2C(=O)CC(c3ccc(C(F)(F)F)cc3)C3=C2COC3=O)c1 (centres undefined)	-7%[59 µM]	21%	-2%	.	-19%
COc1ccc(Cl)cc1S(=O)(=O)NCc1ccc2c(c1)CCN2C(=O)c1cccc(C)c1	11%[59 µM]	47%[57 µM]	-14%	.	21%
COc1ccc(NC(=S)NNC(=O)C2CC2c2ccc(C)cc2)cc1 (centres undefined)	45µM*	23%	8%[57.1 µM]	-9%	-4%
COc1ccc(-c2nn(CC(=O)NCc3ccccc3)c3c2cnc2ccc(F)cc23)cc1	3%[59 µM]	116%	-32%	.	15%
CCC(=O)Nc1ccc(-c2csc(NNC(C)=O)n2)cc1	14µM*	24%	-8%	6%	-27%
Cc1ccccc1CNC(=O)CCC(=O)N1CC2CCCN2c2ccccc21 (centres undefined)	-25%[59 µM]	-11%	?	.	?
Cn1cnnc1SCC(=O)c1c[nH]c2ccccc12	13%	16%	-17%	3%	-3%
SMILES	G9a block	HP1b binding inh	JMJD2A Tudor inh	L3MBTL1 inh	BAZ2B block
CCN1C(=O)/C(=C/N2CCc3ccccc32)SC1=S	1%[12.7 µM]	21%	-4%	-2%	-3%
COc1ccc(N2C(=S)N(C(=O)c3ccccc3)C(=Nc3ccccc3)C2=Nc2ccccc2)cc1	.	-53%	?	.	.
OCCNCc1ccc(-c2ccccc2)cc1	-11%[59 µM]	24%	-27%	9%	7%
Cc1ccc2ccc(C)[n+](CCCS(=O)(=O)[O-])c2c1	-35%	?	-32%[11.4 µM]	.	-12%
O=C(Cn1c(-c2cccs2)cc2cc(F)ccc21)NCCCN1CCN(c2ccccc2F)CC1	?	42%	-27%	.	-13%
Cc1ccc(Nc2nc(C(=O)NCCCN3CCOCC3)cs2)cc1	89µM*	12%	?	-10%	9%
Cc1ccc(-n2c(C)cc(C(=O)CSc3nnnn3C)c2C)cc1	14µM*	-18%	?	-20%	50µM*
CC1CCc2nc(-c3cc4ccc(O)cc4oc3=O)sc2C1 (centres undefined)	.	29%[57 µM]	35%[57.1 µM]	.	.
CCOC(=O)CNC(=O)CSc1nc(-c2ccc(OC)cc2)ns1	18µM*	?	-16%	3%	-12%
COc1ccc(/C=C2/SC(=S)N(c3ccc(S(=O)(=O)Nc4nccs4)cc3)C2=O)cc1	-49%	20µM*	16µM*	.	?
NS(=O)(=O)c1ccc(-c2c(-c3ccccc3)sc3ccccc23)cc1	-3%[0.501 µM]	13%	79µM*	?	56µM*
CCN(CC)C(=O)c1sc2nc(-c3ccncc3)[nH]c(=O)c2c1C	26%[59 µM]	38%	-5%	12%	-2%
O=C(CSC1=NC(=O)C(Cc2ccccc2)C(=O)N1)Nc1ncc(Br)cc1Br (centres undefined)	-4%[59 µM]	20%	-3%	.	2%
Cc1ccc(-c2nc3ncccc3o2)cc1NC(=O)COc1ccc(C(C)C)cc1	14µM*	32%	-17%	.	-6%
COc1cccc(NC(=O)c2ccc(-c3ccc([N+](=O)[O-])cc3)o2)c1	?	19%	-21%	-7%	-22%
O=C1/C(=C/c2ccc(Cl)cc2)SC(=S)N1CCC(=O)N1CCCCC1CCO (centres undefined)	-26%	-15%	?	.	?
CCN(CC)CCN1C(=O)c2oc3ccccc3c(=O)c2C1c1ccccc1 (centres undefined)	-2%[0.501 µM]	14%	-19%	-5%	-5%
O=C(NC1CCCCC1)c1cnn2c1NC(=C1CC1)C=C2C(F)F	.	21%	.	.	.
Cc1ccc(C(C)(C)c2ccc(C)cc2)cc1	16%[12.7 µM]	.	.	.	.
